In all, about 68,000 compounds went through this assay and about 2,700 (4%) showed an effect of 50% or more. Many of the other results were omitted from the sample, so strong results are more common in it than they were.
What follows are molecules tested on Plasmodium berghei (assay: Screen against P. berghei liver stage (PbLuc), transformed with Luciferase, at 2uM). Conditions: tested at 2 uM.
Format: functional, HepG2
Molecule `CO[C@@H]1CO[C@@]2(CCCN(Cc3nc(C)cs3)C2)C1` has an INHIBITION of -61.54%.
Molecule `Cc1ccc(CN2Cc3c(C(=O)N4CCCC4)nn(C)c3C2)s1` has an INHIBITION of -64.97%.
For `CCS(=O)(=O)N1C[C@@H](c2nnc(C)o2)C[C@H]2OCC[C@H]21`, the INHIBITION was 11.87%.
Molecule `Cc1cnn(CCNCc2c(C(C)C)nn(C)c2Cl)c1` has an INHIBITION of 31.81%.
Molecule `Cc1nc(N2CCC(O)(c3ccc(F)cc3)CC2)c2c(C)nn(C)c2n1` has an INHIBITION of 15.92%.
With `Cc1noc(C)c1CN1C(=O)[C@@H]2CC[C@H]1CN(Cc1cscn1)C2` the INHIBITION was -55.91%.
`Cc1ccc(-c2nnc(CNCCn3cccn3)o2)cc1` gave an INHIBITION of -9.22%.
In the case of `COc1cc(C(=O)N(Cc2cnn(C)c2)C(C)C)ccc1C`, the INHIBITION is reported as 53.98%.
For `CCOC(=O)c1cnn(-c2cc(Oc3cccc(C)c3)ncn2)c1N`, the INHIBITION was -58.53%.
In the case of `O=C1CCC(C(=O)N(Cc2ccsc2)CC2CCCO2)=NN1` (stereo not drawn), the INHIBITION is reported as 50.59%.
`Cc1cnn(CC2CCCCN2C(=O)c2ccc(NC3CC3)nc2)c1` (stereo not drawn) gave an INHIBITION of 14.53%.
`CCn1cc(CN2C[C@@H]3CC[C@H]2CN(C(=O)c2ccncc2)C3)cn1` gave an INHIBITION of -23.16%.
For `COc1c(CNC2CCc3cc(F)ccc32)c(C(C)C)nn1C` (stereo not drawn), the INHIBITION was -52.77%.
Work on `CN1CCN(C(=O)N2CCCC(c3nccn3CC3CCC3)C2)CC1` (stereo not drawn) yielded an INHIBITION of -18.71%.
In the case of `COC(=O)c1ccc(N(C)C2CCC2)nn1`, the INHIBITION is reported as 24.36%.
For `O=C(NCC1(c2cccs2)CCCCC1)N1CCOC(CO)C1` (stereo not drawn), the INHIBITION was -46.5%.
Molecule `Cc1noc(C(C)C)c1C(=O)NCCC(=O)N1CCCCC1` has an INHIBITION of 11.57%.
`Cc1ccn(CC(=O)NCCCOc2ccccc2F)c(=O)c1` gave an INHIBITION of 15.2%.
For `CCCNC(=O)c1nn(CC)cc1Cl`, the INHIBITION was -40.28%.
Work on `Cc1ccncc1NC(=O)C1CSc2ncc(C)c(=O)n2C1` (stereo not drawn) yielded an INHIBITION of 13.95%.
`COCC(=O)NCc1cccc(OCCN(C)C2CCOCC2)c1` was tested, and the INHIBITION was 6.07%.
`COCCn1/c(=N\C(=O)CN(C)S(C)(=O)=O)sc2cc(C)ccc21` gave an INHIBITION of 29.19%.
`Cc1cnc(CCNc2cccc(CC3CCCNC3)n2)s1` (stereo not drawn) was tested, and the INHIBITION was 23.7%.
`COc1cc(C)cc(C(C(=O)O)N(C)Cc2ccon2)c1OC` (stereo not drawn) showed an INHIBITION of 76.6%.
In the case of `Cc1nc(C(C)C)sc1C(=O)NS(=O)(=O)c1ccc(C#N)cc1`, the INHIBITION is reported as 36.12%.
For `CS(=O)(=O)N1CCC2(CCCN(CCCc3ccccc3)C2=O)C1` (stereo not drawn), the INHIBITION was -57.67%.
`COc1ccc(NC(=O)C2CCCO2)cc1OCc1cccnc1` (stereo not drawn) was tested, and the INHIBITION was 61%.
`Cn1ccnc1C(=O)N1CCC2(CCN2c2ncccn2)C1` (stereo not drawn) was tested, and the INHIBITION was 6.07%.
With `N#Cc1cccc(C(=O)N2CCCC(O)(CO)CC2)c1` (stereo not drawn) the INHIBITION was 16.82%.
`O=C(Cc1ccccc1Cl)N1CCN(CC(O)COCCO)CC1` (stereo not drawn) gave an INHIBITION of -13.06%.
`Cn1cc(-c2csc(N3CCOCC3)n2)cn1` gave an INHIBITION of 13.35%.
Work on `CC(C)CNC(=O)CNC(=O)c1nc(Cc2c(Cl)cccc2Cl)no1` yielded an INHIBITION of -2.09%.
Molecule `Cc1ccc(CC(=O)N2CCC(Nc3cccnn3)CC2)s1` has an INHIBITION of 50.75%.
In the case of `O=C(Nc1ccc(I)cc1C(=O)NCCN1CCOCC1)c1ccco1`, the INHIBITION is reported as -54.79%.
`COc1ccc(CN2CCc3nc(C4CCCCN4C)ncc3C2)cc1` (stereo not drawn) showed an INHIBITION of -8.87%.
For `Cc1cc(C(=O)N2CCC3(CC(=O)NC3=O)C2)c(-c2ccccc2)o1` (stereo not drawn), the INHIBITION was 15.87%.
In the case of `CS(=O)(=O)N1CCO[C@@H]2CN(C(=O)COC3CCCC3)C[C@@H]2C1`, the INHIBITION is reported as 17.4%.
In the case of `Cn1nnc2cc(C(=O)NS(=O)(=O)c3cccc(C#N)c3)ccc21`, the INHIBITION is reported as -40.9%.
In the case of `CCCNC(=O)CN1CCN(Cc2csc(C(C)(C)C)n2)CC1`, the INHIBITION is reported as 22.1%.
For `COc1nc2c(cc1C(=O)NCCCc1nnc(N)s1)CCC2`, the INHIBITION was 38.32%.
Molecule `CCC(=O)Nc1cccc(OCC(=O)N(C)Cc2ccon2)c1` has an INHIBITION of 19.91%.
For `CC(C)(C)c1nc(CN2CCN(C(=O)c3cnccn3)CC2)cs1`, the INHIBITION was 8.5%.
Molecule `CSc1ccc(NCC(=O)NCC2CC2)cc1F` has an INHIBITION of 55.66%.
`Cc1ccc(CN(C)C(=O)Cn2nc(-c3ccc(F)cc3)oc2=O)cc1` was tested, and the INHIBITION was 5.28%.
`Cc1nc(C2(O)CCCNCC2)sc1CCOc1ccccc1Cl` (stereo not drawn) was tested, and the INHIBITION was -16.62%.
Work on `Cc1nc(-c2cc(C(=O)O)co2)cs1` yielded an INHIBITION of 9.95%.
With `COc1ccc(-c2nc(C3CCNCC3)cc3c2ncn3C)cc1` the INHIBITION was -0.45%.
In the case of `COc1c(CNC2CCC(O)CC2)c(C(C)C)nn1C` (stereo not drawn), the INHIBITION is reported as 11.2%.
With `Cc1ccccc1C1(CNC(=O)CCN2C(=O)CCC2=O)CC1` the INHIBITION was 26.76%.
`O=C(Nc1ccccc1)[C@H]1O[C@H](CCN2CCCCC2)CC[C@@H]1O` gave an INHIBITION of 4.04%.
`O=C(O)c1ccccc1CN1CCCC(Cc2ccn[nH]2)C1` (stereo not drawn) showed an INHIBITION of 28.66%.
Work on `CCOc1nc2cccnc2n(CC(=O)NCCOC)c1=O` yielded an INHIBITION of 74.49%.
With `CC(C)(C)OC(=O)N1CCN(C(=O)c2cnn3c2OCCC3)CC1` the INHIBITION was -14.01%.
`O=C(C1CCCCC1)N1CCC2(COc3ncccc3S(=O)(=O)N2)C1` (stereo not drawn) was tested, and the INHIBITION was -15.49%.
`COC[C@@H]1CCC[C@]12CN(CCc1ccccc1)CCO2` was tested, and the INHIBITION was -20.67%.
Molecule `Cc1cc(C)nc(N2CCC(CNC(=O)c3cnccn3)CC2)n1` has an INHIBITION of 95.75%.
Work on `COc1ccc(CN(C)Cn2cc(C)n(-c3cc(C)on3)c2=O)cc1` yielded an INHIBITION of 14.29%.
`COc1ccc(NC(=O)CN2CCCCC2C2OCCO2)cc1` (stereo not drawn) gave an INHIBITION of -13.68%.
Work on `CC(C)(C)n1ncc2c(=O)[nH]c(N3CCN(CCO)CC3)nc21` yielded an INHIBITION of 40.47%.
With `O=C(CCc1ccsc1)N1CCC(n2cc(CO)nn2)CC1` the INHIBITION was -25.13%.
Molecule `O=C(N[C@@H]1CCC[C@@H](N2CCCC2)[C@@H]1O)c1cc2ccccc2[nH]1` has an INHIBITION of 14.49%.
`CCOCC1CN(Cc2cnn(C)c2)Cc2nn(C)cc21` (stereo not drawn) was tested, and the INHIBITION was 19.44%.
In the case of `Cn1cc(C(=O)OCC(N)=O)c(-c2ccc(F)cc2F)n1`, the INHIBITION is reported as 19.59%.
In the case of `O=c1[nH]c(NCCO)nc2c1C1(CCCC1)Cc1ccccc1-2`, the INHIBITION is reported as -29.21%.
Molecule `CC(C)Nc1nnc(SCc2nnc(C(C)(C)C)o2)s1` has an INHIBITION of 13.91%.
`Cc1ccccc1[C@@H]1CN(Cc2nc3ncccn3n2)C[C@H]1C(=O)O` was tested, and the INHIBITION was -18.59%.
`CNC(=O)[C@H]1C[C@@H]2CCN(CCc3ccccc3)C[C@@H]2O1` was tested, and the INHIBITION was 21.77%.
Molecule `CCCN(C(=O)c1cc2c([nH]c1=O)CCCC2=O)C1CCCCC1` has an INHIBITION of 22%.
In the case of `Cn1cc(CNC2CCc3ncnn3C2)c(-c2cccnc2)n1` (stereo not drawn), the INHIBITION is reported as 13.53%.
Work on `Cc1cccc(C2(CNC(=O)CO)CCCC2)c1` yielded an INHIBITION of 35.23%.
`O=C(Cc1ccccn1)N1CCn2cc(Cn3cncn3)nc2C1` gave an INHIBITION of -33.15%.
`Cc1nnc(CN(Cc2ccc(Cl)c(Cl)c2)C2CC2)o1` showed an INHIBITION of 50.59%.
`Cn1ccnc1CN1C[C@@H]2OCCN(c3ncccn3)[C@@H]2C1` was tested, and the INHIBITION was 52.17%.
In the case of `CN(Cc1cncs1)C1CCN(C(=O)OC(C)(C)C)CC1`, the INHIBITION is reported as 12.83%.
For `CN1C[C@H](O)C[C@H]1c1nc(-c2ccc3c(c2)OCO3)no1`, the INHIBITION was 45.22%.
Molecule `Cc1c(C(=O)N2CCC2(C)C)nnn1-c1cccc2cnccc12` has an INHIBITION of 9.78%.
In the case of `COc1ccc(C2CC(=O)Nc3c2nc2n3CCCC2)cc1O` (stereo not drawn), the INHIBITION is reported as 24.29%.
For `CCc1nc(CN(C)C2CCN(CCc3ccncc3)C2)no1` (stereo not drawn), the INHIBITION was -11.16%.
For `CC(C)c1nc2c(n1C)CCN(CC(=O)Nc1cccnc1)C2`, the INHIBITION was -14.17%.
Work on `COc1c(CNC(C)C(=O)NC2CCCC2)c(C)nn1C` (stereo not drawn) yielded an INHIBITION of 60.34%.
Work on `CCC1CN(c2nnc(C)c(C)c2C#N)CCO1` (stereo not drawn) yielded an INHIBITION of 11.18%.
`CCc1sc(-c2nnc(CNCCn3cccn3)o2)cc1C` was tested, and the INHIBITION was -19.27%.
With `CN(Cc1ccc(C(=O)Nc2sccc2C#N)cc1)Cc1ccno1` the INHIBITION was 26.74%.
For `Cc1cnc(C)c(N2CCN(CC3CCCO3)CC2)n1` (stereo not drawn), the INHIBITION was -18.84%.
`COCCn1cc(NC(=O)NCC(c2cccc(F)c2)N(C)C)cn1` (stereo not drawn) was tested, and the INHIBITION was 45.57%.
Molecule `O=C(O)c1c(-c2ccncc2)ncc2c1CCN(C1CCOC1)C2` (stereo not drawn) has an INHIBITION of -80.9%.
`COCc1ncc(-c2nccn2CCn2cnnc2)cn1` gave an INHIBITION of -0.15%.
In the case of `CCN(CC)S(=O)(=O)N1CCCC(c2ncc3c(n2)CCN(C)C3)C1` (stereo not drawn), the INHIBITION is reported as 3.38%.
`COCc1nc(C(=O)N2CCN(Cc3ccsc3)CC2)cs1` showed an INHIBITION of 8.93%.
For `COc1cc(C)nc(N2CCN(C(=O)CN(C)C(C)C)CC2)n1`, the INHIBITION was 10.22%.
`CCOC(=O)NCC(=O)Nc1nc2ccccc2n1C(C)(C)C` gave an INHIBITION of 30.23%.
For `Cc1cc(N2CCN(Cc3ccccc3)CC(O)C2)cc(C)n1` (stereo not drawn), the INHIBITION was 74.94%.
`CCc1cc(C)c(C(=O)N2CCCC2CC(=O)c2cnn(C)c2)o1` (stereo not drawn) was tested, and the INHIBITION was 9.3%.
Work on `CN(C)CCN(Cc1ccsc1)C(=O)C1=NNC(=O)CC1` yielded an INHIBITION of 31.51%.
Work on `CCCc1cc(C(=O)N2CCC3(CC2)CN(CCN(C)C)C(=O)O3)no1` yielded an INHIBITION of 28.73%.
Work on `O=C1CN(C(=O)c2cc3ccc(Br)cc3[nH]2)CCN1` yielded an INHIBITION of 57%.
`CC(C)N1CCC(CC(=O)NCc2cc(O)ncn2)CC1` was tested, and the INHIBITION was 12.17%.
In the case of `Fc1cccc(-c2nnn3c2COCC(CNCc2nccs2)C3)c1` (stereo not drawn), the INHIBITION is reported as 3.18%.
In the case of `COc1ncc(C(=O)N2CCC3(CC2)C(=O)Nc2ccccc23)cn1`, the INHIBITION is reported as 50.32%.
With `COc1nc2c(cc1C(=O)N1C[C@@H](N)C[C@H]1C(=O)NC(C)C)CCC2` the INHIBITION was 63.17%.
`Cc1cc(C(N)=O)nc(C2(C)CCCN2Cc2cnn(C)c2)n1` (stereo not drawn) showed an INHIBITION of 74.08%.
`CC(C)c1cc2c(s1)NC(c1ccccc1)NC2=O` (stereo not drawn) gave an INHIBITION of 51.76%.
`CC(C(=O)Nc1ccc2ccccc2c1)N1CCC(n2ccnc2)CC1` (stereo not drawn) gave an INHIBITION of -17.84%.

Reference: ChEMBL document CHEMBL4513216, “Probing the Open Global Health Chemical Diversity Library for Multistage-Active Starting Points for Next-Generation Antimalarials” (ACS Infect Dis, 2020)
